Measured values as given in article PMC7862700, “An all-to-all approach to the identification of sequence-specific readers for epigenetic DNA modifications on cytosine”.

Columns and labels:
Assay in all cases: DAPPL (digital affinity profiling via proximity ligation, sequencing); 10 mM Tris-HCl pH 7.5, 50 mM NaCl, 1 mM DTT, 4% glycerol, room temperature, 30 min; GST-TFs on glutathione beads, 16-mer random dsDNA library, 0.1% formaldehyde crosslink after washing; high values mean tight binding
Settings in all cases: protein: recombinant; tags: N-terminal GST; dsDNA, one strand shown
[1] = target: T1, FLI1 (Homo sapiens, UniProt Q01543 1-452)
T1 sequence: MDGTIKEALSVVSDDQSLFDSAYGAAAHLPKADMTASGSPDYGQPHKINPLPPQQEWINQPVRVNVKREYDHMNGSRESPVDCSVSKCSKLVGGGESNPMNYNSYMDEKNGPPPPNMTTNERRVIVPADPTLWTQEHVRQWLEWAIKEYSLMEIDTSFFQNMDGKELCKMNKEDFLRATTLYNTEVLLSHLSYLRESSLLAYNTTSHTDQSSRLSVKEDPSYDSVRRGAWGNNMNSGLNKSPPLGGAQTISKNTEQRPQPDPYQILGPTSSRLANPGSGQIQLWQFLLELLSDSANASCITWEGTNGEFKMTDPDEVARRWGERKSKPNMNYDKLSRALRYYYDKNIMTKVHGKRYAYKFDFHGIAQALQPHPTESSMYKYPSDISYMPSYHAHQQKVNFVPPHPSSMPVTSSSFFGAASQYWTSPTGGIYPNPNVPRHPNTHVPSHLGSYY
Summary of the method: (§1)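 Binding signal is each hexamer's read frequency for a factor divided by its frequency in the tag-only sample. The factors were GST-fused human transcription factors from yeast, captured on glutathione beads, DNA-barcoded and pooled with that sample. Pools were incubated with 200 nmole of a random double-stranded 16-mer DNA library in Tris/NaCl/DTT/glycerol buffer at room temperature for 30 min, then washed, crosslinked with 0.1% formaldehyde, proximity-ligated with BsaI/T4 ligase (1 h, 37 °C), PCR-amplified and sequenced on an Illumina NextSeq500.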

[2] = target: ELF1 (Homo sapiens, UniProt P32519 1-619)
Summary of the method: as §1

[3] = target: SPIB (Homo sapiens, UniProt Q01892 1-262)
Summary of the method: as §1

[4] = target: T2, ELF3 (Homo sapiens, UniProt P78545 1-371)
T2 sequence: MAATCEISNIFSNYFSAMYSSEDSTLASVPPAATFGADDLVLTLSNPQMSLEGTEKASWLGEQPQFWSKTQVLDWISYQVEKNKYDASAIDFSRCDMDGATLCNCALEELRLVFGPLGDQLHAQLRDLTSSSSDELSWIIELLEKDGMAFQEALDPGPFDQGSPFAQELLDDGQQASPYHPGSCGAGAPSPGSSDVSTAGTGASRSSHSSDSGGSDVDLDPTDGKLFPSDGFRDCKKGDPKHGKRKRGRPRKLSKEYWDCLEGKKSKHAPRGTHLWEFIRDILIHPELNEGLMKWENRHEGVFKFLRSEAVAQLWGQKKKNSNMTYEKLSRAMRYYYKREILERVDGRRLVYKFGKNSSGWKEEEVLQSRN
Summary of the method: as §1

[5] = target: ETV1 (Homo sapiens, UniProt P50549 1-477)
Summary of the method: as §1

[6] = target: T3, ERF (Homo sapiens, UniProt P50548 1-548)
T3 sequence: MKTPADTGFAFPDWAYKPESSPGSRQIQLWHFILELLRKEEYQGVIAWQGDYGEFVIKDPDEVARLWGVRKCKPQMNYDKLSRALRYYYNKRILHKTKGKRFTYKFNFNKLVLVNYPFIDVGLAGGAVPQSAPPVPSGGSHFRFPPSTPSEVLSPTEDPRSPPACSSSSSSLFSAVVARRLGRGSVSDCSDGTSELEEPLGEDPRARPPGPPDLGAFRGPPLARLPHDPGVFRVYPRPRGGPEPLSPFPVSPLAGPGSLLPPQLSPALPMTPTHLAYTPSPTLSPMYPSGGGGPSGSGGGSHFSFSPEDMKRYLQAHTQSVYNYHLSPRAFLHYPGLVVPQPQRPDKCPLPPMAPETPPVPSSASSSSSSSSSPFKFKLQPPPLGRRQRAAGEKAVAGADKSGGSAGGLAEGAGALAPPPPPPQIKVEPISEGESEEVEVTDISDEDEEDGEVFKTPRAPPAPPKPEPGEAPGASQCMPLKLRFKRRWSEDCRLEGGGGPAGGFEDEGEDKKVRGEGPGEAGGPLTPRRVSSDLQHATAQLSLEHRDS
Summary of the method: as §1

[7] = target: T4, ETV3L (Homo sapiens, UniProt Q6ZN32 1-361)
T4 sequence: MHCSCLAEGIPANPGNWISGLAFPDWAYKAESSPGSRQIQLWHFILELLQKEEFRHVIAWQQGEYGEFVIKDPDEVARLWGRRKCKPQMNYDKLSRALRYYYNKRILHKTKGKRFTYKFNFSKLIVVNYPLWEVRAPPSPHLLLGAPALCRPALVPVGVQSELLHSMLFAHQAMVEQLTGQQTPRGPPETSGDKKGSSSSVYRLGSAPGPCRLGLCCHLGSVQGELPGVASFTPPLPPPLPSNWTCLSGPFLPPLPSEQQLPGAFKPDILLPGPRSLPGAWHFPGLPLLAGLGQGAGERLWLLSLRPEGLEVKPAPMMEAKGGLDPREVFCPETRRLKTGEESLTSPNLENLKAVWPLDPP
Summary of the method: as §1

[8] = target: T5, ETS2 (Homo sapiens, UniProt P15036 1-469)
T5 sequence: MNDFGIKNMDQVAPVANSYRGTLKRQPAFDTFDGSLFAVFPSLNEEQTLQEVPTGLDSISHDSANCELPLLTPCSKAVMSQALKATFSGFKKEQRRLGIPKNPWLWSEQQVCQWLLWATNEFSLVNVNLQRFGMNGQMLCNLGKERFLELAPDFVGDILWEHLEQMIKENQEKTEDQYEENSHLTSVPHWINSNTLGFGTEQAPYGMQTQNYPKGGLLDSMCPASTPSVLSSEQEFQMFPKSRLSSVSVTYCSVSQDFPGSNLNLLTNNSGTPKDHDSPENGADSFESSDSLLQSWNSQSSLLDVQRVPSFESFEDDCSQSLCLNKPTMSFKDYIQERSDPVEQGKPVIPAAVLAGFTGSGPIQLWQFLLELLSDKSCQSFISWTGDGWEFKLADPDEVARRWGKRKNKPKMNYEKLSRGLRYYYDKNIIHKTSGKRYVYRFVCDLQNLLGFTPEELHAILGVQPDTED
Summary of the method: as §1

[9] = target: T6, SPDEF (Homo sapiens, UniProt O95238 1-335)
T6 sequence: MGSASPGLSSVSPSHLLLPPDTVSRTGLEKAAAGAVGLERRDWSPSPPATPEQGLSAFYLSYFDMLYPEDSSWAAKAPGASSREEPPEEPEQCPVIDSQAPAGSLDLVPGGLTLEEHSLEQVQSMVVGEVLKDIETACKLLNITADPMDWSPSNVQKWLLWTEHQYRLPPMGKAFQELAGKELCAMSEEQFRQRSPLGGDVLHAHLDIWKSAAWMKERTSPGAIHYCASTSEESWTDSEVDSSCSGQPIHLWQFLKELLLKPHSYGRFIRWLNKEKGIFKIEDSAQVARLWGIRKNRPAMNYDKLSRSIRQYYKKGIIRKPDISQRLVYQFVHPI
Summary of the method: as §1

[10] = target: T7, ETV7 (Homo sapiens, UniProt Q9Y603 1-341)
T7 sequence: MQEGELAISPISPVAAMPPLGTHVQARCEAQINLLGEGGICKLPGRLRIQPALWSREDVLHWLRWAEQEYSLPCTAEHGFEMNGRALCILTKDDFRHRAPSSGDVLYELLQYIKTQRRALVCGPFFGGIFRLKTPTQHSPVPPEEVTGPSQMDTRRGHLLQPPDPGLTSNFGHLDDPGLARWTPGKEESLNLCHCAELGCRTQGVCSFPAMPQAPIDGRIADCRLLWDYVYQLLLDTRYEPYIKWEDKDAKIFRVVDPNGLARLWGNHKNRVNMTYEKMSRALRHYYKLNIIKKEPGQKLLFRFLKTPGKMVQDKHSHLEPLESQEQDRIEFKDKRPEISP
Summary of the method: as §1

[11] = target: T8, ELF5 (Homo sapiens, UniProt Q9UKW6-2 1-255)
T8 sequence: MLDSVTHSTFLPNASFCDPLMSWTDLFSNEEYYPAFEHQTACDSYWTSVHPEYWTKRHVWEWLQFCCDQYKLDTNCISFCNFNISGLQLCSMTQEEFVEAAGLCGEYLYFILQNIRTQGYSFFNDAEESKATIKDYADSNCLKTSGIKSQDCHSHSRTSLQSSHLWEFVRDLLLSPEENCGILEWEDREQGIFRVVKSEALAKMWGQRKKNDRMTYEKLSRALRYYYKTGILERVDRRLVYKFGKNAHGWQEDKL
Summary of the method: as §1

[12] = target: T9, ELK1 (Homo sapiens, UniProt P19419 1-428)
T9 sequence: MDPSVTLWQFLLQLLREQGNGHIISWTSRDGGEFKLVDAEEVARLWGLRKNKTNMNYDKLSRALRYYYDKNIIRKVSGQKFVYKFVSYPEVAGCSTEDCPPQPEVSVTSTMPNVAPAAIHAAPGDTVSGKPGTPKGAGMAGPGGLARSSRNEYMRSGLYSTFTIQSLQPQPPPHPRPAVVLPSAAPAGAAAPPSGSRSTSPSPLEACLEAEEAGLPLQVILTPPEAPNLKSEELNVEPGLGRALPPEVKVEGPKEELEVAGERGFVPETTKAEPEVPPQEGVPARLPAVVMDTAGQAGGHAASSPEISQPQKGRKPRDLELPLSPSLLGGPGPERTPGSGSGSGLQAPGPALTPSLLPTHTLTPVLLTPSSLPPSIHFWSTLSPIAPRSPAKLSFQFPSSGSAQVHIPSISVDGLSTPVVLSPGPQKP
Summary of the method: as §1

[13] = target: T10, GABPA (Homo sapiens, UniProt Q06546 1-454)
T10 sequence: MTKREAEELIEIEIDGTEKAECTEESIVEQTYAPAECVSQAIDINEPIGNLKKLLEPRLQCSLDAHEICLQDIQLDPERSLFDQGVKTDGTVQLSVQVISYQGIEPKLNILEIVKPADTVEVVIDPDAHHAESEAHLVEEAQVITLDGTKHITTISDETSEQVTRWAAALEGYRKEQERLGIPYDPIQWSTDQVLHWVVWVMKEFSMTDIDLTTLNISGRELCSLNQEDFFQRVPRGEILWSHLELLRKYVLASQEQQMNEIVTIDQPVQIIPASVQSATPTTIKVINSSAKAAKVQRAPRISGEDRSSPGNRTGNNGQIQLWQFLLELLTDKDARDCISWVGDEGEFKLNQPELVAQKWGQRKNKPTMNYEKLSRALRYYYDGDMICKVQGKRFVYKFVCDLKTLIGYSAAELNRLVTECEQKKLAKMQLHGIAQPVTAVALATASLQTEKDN
Summary of the method: as §1

[14] = target: T11, EHF (Homo sapiens, UniProt Q9NZC4 1-300)
T11 sequence: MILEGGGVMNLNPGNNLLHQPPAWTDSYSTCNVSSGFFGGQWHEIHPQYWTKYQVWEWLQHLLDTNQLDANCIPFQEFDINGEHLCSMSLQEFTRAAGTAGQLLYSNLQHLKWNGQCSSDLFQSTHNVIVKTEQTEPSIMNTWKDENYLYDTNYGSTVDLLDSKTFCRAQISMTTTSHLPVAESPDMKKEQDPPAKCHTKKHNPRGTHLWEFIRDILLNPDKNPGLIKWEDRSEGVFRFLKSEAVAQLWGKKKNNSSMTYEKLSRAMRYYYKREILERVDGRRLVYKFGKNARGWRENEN
Summary of the method: as §1

[15] = target: T12, ETV2 (Homo sapiens, UniProt O00321 1-342)
T12 sequence: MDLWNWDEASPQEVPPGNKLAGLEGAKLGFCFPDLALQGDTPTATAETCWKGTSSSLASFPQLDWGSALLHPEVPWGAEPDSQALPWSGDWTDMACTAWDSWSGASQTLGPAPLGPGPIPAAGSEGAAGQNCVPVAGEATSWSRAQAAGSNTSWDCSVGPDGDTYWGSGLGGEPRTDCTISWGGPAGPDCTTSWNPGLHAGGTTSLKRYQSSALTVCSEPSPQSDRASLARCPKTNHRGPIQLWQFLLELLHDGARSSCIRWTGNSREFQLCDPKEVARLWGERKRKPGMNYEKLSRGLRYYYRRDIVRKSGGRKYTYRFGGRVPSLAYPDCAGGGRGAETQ
Summary of the method: as §1

[16] = target: ETV6 (Homo sapiens, UniProt P41212 1-452)
Summary of the method: as §1

Chain of SPIB (Q01892 whole entry): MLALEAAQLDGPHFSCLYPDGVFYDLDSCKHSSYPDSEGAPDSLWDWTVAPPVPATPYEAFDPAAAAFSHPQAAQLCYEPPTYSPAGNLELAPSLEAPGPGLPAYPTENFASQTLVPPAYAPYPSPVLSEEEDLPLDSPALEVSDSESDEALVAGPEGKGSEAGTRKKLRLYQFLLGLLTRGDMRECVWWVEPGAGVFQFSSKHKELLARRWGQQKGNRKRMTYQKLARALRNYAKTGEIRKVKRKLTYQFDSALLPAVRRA
Chain of ETV1 (P50549 whole entry): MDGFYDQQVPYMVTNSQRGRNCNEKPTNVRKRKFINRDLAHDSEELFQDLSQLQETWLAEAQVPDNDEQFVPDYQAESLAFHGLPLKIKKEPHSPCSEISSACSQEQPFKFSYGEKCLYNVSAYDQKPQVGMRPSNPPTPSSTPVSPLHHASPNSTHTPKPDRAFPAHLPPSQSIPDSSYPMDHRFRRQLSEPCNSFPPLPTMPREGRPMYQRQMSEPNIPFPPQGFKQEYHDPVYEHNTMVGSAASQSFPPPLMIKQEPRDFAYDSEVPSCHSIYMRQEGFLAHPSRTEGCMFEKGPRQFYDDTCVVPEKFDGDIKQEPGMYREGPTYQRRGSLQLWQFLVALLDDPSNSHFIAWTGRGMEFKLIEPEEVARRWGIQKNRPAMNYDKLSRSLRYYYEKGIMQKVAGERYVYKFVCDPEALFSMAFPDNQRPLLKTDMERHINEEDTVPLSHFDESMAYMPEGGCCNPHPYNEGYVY
Chain of ELF1 (P32519 whole entry): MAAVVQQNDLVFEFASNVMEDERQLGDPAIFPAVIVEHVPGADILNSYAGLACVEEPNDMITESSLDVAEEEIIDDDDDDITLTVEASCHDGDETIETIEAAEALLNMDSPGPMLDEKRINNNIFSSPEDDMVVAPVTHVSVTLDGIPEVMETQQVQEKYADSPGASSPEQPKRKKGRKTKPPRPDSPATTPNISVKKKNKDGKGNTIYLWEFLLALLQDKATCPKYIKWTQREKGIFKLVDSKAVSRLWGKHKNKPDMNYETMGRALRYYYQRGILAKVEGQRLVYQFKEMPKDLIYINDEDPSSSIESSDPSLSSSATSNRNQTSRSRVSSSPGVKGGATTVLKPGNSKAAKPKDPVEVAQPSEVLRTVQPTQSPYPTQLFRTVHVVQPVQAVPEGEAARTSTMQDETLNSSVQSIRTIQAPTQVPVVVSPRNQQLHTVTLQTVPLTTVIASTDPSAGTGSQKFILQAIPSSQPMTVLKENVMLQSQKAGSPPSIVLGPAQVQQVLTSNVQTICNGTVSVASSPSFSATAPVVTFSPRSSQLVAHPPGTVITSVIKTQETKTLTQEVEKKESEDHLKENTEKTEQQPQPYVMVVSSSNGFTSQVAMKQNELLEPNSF
Chain of ETV6 (P41212 whole entry): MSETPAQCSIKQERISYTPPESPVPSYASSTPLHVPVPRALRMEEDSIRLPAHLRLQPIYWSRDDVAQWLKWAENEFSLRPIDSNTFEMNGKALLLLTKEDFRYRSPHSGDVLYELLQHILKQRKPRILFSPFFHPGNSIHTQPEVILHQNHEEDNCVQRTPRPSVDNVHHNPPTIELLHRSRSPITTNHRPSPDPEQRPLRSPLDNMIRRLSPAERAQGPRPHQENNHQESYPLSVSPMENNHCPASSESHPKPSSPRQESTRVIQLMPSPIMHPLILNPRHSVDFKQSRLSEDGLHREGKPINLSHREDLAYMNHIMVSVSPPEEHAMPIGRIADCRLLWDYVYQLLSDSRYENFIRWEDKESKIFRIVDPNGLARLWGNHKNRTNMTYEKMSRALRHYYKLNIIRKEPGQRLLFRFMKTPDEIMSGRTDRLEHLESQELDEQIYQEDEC

Row | Sequence | binding signal [1] | binding signal [2] | binding signal [3] | binding signal [4] | binding signal [5] | binding signal [6] | binding signal [7] | binding signal [8] | binding signal [9] | binding signal [10] | binding signal [11] | binding signal [12] | binding signal [13] | binding signal [14] | binding signal [15] | binding signal [16]
1 | GGATGG | 1.02 fold enrichment (6-mer frequency, TF over GST control) | 1.05 fold enrichment (6-mer frequency, TF over GST control) | 1.03 fold enrichment (6-mer frequency, TF over GST control) | 1.13 fold enrichment (6-mer frequency, TF over GST control) | 1.13 fold enrichment (6-mer frequency, TF over GST control) | 1.05 fold enrichment (6-mer frequency, TF over GST control) | 1.08 fold enrichment (6-mer frequency, TF over GST control) | 1.03 fold enrichment (6-mer frequency, TF over GST control) | 1.09 fold enrichment (6-mer frequency, TF over GST control) | 1.06 fold enrichment (6-mer frequency, TF over GST control) | 1.03 fold enrichment (6-mer frequency, TF over GST control) | – | – | – | – | –
2 | GCATCT | 1.03 fold enrichment (6-mer frequency, TF over GST control) | 1.02 fold enrichment (6-mer frequency, TF over GST control) | 1.02 fold enrichment (6-mer frequency, TF over GST control) | – | 1.09 fold enrichment (6-mer frequency, TF over GST control) | 1.04 fold enrichment (6-mer frequency, TF over GST control) | 1.05 fold enrichment (6-mer frequency, TF over GST control) | 1.04 fold enrichment (6-mer frequency, TF over GST control) | – | – | – | 1.02 fold enrichment (6-mer frequency, TF over GST control) | 1.03 fold enrichment (6-mer frequency, TF over GST control) | 1.06 fold enrichment (6-mer frequency, TF over GST control) | 1 fold enrichment (6-mer frequency, TF over GST control) | 1.01 fold enrichment (6-mer frequency, TF over GST control)
